# Values without a mark were called inactive. Results filed as inconclusive are left out. Entries that show only a call come without a potency. Calls of active or inactive are those of the source. The call rests on the fitted dose curve; in most records, active means well fitted curve in the direction sought with a large enough effect in the repeat runs; inconclusive means weak or mixed curves; inactive means no such curve, though single readings can be large; an effect the other way counts as inactive or inconclusive.
# Assays:
# [1] = A CellTox Green Cytotoxicity Assay to monitor cytotoxicity in HEK293 cells - 32 hour (AID 1224881); further: nearly all actives have a fitted effect of over 40% in size; further: potency means the concentration at half of the fitted maximal effect
# Method in brief: (§1)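 Dead-cell fluorescence measured kinetically: asymmetric cyanine dye, HEK293, 600 cells/well, 5 h settle, 23 nL cpd/DMSO, 37 C, reads 0–40 h every 8 h.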
# [2] = A CellTox Green Cytotoxicity Assay to monitor cytotoxicity in HepG2 cells - 0 hour (AID 1224882); further: nearly all actives have a fitted effect of over 35% in size; further: potency means the concentration at half of the fitted maximal effect
# Method in brief: (§2)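 First, HepG2 cells (600/well) mixed with reagent were plated; second, after 5 h at 37 C they received compounds via pintool; third, fluorescence was measured at 0 h through 40 h at 8 h intervals.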
# [3] = A CellTox Green Cytotoxicity Assay to monitor cytotoxicity in HepG2 cells - 32 hour (AID 1224883); further: nearly all actives have a fitted effect of over 50% in size; further: potency means the concentration at half of the fitted maximal effect
# Method in brief: as §2
# [4] = A CellTox Green Cytotoxicity Assay to monitor cytotoxicity in HEK293 cells - 8 hour (AID 1224884); further: nearly all actives have a fitted effect of over 35% in size; further: potency means the concentration at half of the fitted maximal effect
# Method in brief: as §1
# [5] = qHTS RealTime-Glo MT Cell Viability Assay in HEK293 cells - 8 hour (AID 1224887); further: nearly all actives have a fitted effect of over 50% in size; further: potency means the concentration at half of the fitted maximal effect
# Method in brief: (§3)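 600 HEK293 cells per well, dispensed already mixed with RealTime-Glo MT reagents. Compound dosing came 5 h later. The same wells were read for luminescence at 0, 8, 16, 24, 32 and 40 h of exposure at 37 C.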
# [6] = A CellTox Green Cytotoxicity Assay to monitor cytotoxicity in HEK293 cells - 16 hour (AID 1224888); further: nearly all actives have a fitted effect of over 35% in size; further: potency means the concentration at half of the fitted maximal effect
# Method in brief: as §1
# [7] = qHTS RealTime-Glo MT Cell Viability Assay in HEK293 cells - 0 hour (AID 1224880); further: top concentration of the series differs between compounds; nearly all actives have a fitted effect of over 45% in size
# Method in brief: as §3
# [8] = qHTS RealTime-Glo MT Cell Viability Assay in HepG2 cells - 16 hour (AID 1224885); further: nearly all actives have a fitted effect of over 50% in size; further: potency means the concentration at half of the fitted maximal effect
# Method in brief: (§4)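 HepG2 cells were seeded at 600 cells/well together with NanoLuc luciferase and a cell-permeant prosubstrate, preincubated 5 h at 37 C/5% CO2, then pin-dosed with compounds in DMSO. Nonlytic luminescence from viable cells was read at each time point.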
# [9] = qHTS RealTime-Glo MT Cell Viability Assay in HEK293 cells - 24 hour (AID 1224886); further: nearly all actives have a fitted effect of over 50% in size; further: potency means the concentration at half of the fitted maximal effect
# Method in brief: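 HEK293 cells were seeded at 600 cells/well together with NanoLuc luciferase and cell-permeant prosubstrate, preincubated 5 h at 37 C/5% CO2, then given compound in DMSO by pintool. Luminescence from viable-cell prosubstrate reduction was read repeatedly over 40 h.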
# [10] = qHTS RealTime-Glo MT Cell Viability Assay in HepG2 cells - 0 hour (AID 1224889); further: nearly all actives have a fitted effect of over 50% in size
# Method in brief: as §4
Structure (SMILES),Potency [1],Potency [2],Potency [3],Potency [4],Potency [5],Potency [6],Potency [7],Potency [8],Potency [9],Potency [10]
CN1CCCN(C(c2ccccc2)c2ccc(Cl)cc2)CC1 (stereo not drawn),26.8 µM (active),inactive,21.3 µM (active),inactive,inactive,inactive,–,–,–,–
CCCCCCCC(=O)OCCCCCC,–,inactive,inactive,inactive,–,inactive,inactive,inactive,3.89 µM (active),–
Cc1ccc2c(c1[N+](=O)[O-])C(=O)c1ccccc1C2=O,inactive,inactive,inactive,inactive,inactive,inactive,–,inactive,–,inactive
O=[N+]([O-])c1ccc2ncccc2c1,–,inactive,inactive,–,inactive,inactive,inactive,inactive,inactive,inactive
CC/C=C\C/C=C\C/C=C\CCCCCCCC(=O)OCC,inactive,inactive,inactive,inactive,inactive,inactive,–,inactive,inactive,inactive
CC(C)C(O)C(C)(C)CO (stereo not drawn),–,inactive,inactive,inactive,–,inactive,inactive,inactive,0.801 µM (active),inactive
CC1=CC[C@@]23C[C@@H]1C(C)(C)[C@@H]2CC[C@H]3C,–,inactive,–,–,inactive,inactive,–,–,inactive,–
O=NN(CCCl)C(=O)NCCCl,–,5.35 µM (active),–,inactive,inactive,inactive,inactive,inactive,inactive,inactive
O=[N+]([O-])C1(Br)COCOC1,–,inactive,49 µM (active),–,49 µM (active),–,inactive,49 µM (active),38.9 µM (active),–
CC(C)(C)S,–,inactive,inactive,inactive,–,inactive,inactive,–,inactive,inactive
COc1ccc(-c2cc(C(F)F)nn2-c2ccc(S(N)(=O)=O)cc2)cc1F,–,inactive,inactive,inactive,–,inactive,inactive,inactive,–,inactive
CCCCCCCCCCCCCOS(=O)(=O)O,–,inactive,–,inactive,inactive,inactive,inactive,inactive,inactive,inactive
O=C(O)CCC(=O)OC[C@@H](NC(=O)C(Cl)Cl)[C@H](O)c1ccc([N+](=O)[O-])cc1,–,19 µM (active),12 µM (active),21.3 µM (active),–,–,inactive,–,inactive,–
CNS(=O)(=O)c1cc(C(=O)N2CCC(CCN3C4CCC3CC(n3c(C)nc5ccccc53)C4)(c3cccc(F)c3)CC2)c(Cl)cc1F (stereo not drawn),–,inactive,inactive,inactive,3.89 µM (active),inactive,inactive,–,4.36 µM (active),–
O=C1[C@@H]2[C@H]3CC[C@H](C3)[C@@H]2C(=O)N1CCCCN1CCN(c2ncccn2)CC1,–,inactive,–,inactive,inactive,inactive,inactive,inactive,inactive,inactive
COc1cc(NC(C)CCCN)c2ncccc2c1 (stereo not drawn),–,inactive,inactive,inactive,–,inactive,inactive,inactive,inactive,–

Structure (SMILES),Potency [1],Potency [2],Potency [3],Potency [4],Potency [5],Potency [6],Potency [7],Potency [8],Potency [9],Potency [10]
CCN(Cc1cccc(S(=O)(=O)O)c1)c1ccc(C(=C2C=CC(=[N+](CC)Cc3cccc(S(=O)(=O)O)c3)C=C2)c2ccc(O)cc2S(=O)(=O)[O-])cc1,–,inactive,inactive,inactive,inactive,inactive,inactive,–,inactive,inactive
CO[C@@H]1[C@@H](OC)[C@H](C)[C@@](O)(CC(=O)O)O[C@H]1[C@H](C)[C@H]1O[C@@]2(CC[C@@](C)([C@H]3CC[C@@](C)([C@@H]4O[C@@H]([C@H]5O[C@](C)(O)[C@H](C)C[C@@H]5C)C[C@@H]4OC4C[C@H](OC)[C@@H](OC)[C@H](C)O4)O3)O2)C[C@H](O)[C@H]1C (stereo partly drawn),–,–,9.52 µM (active),–,8.49 µM (active),inactive,inactive,–,3.38 µM (active),inactive
CC(=O)OCC(=O)[C@@]1(OC(C)=O)[C@@H](C)C[C@H]2[C@@H]3C[C@H](F)C4=CC(=O)C=C[C@]4(C)[C@@]3(F)[C@@H](O)C[C@@]21C,inactive,inactive,inactive,inactive,inactive,inactive,–,–,inactive,–
Cc1cc([N+](=O)[O-])ccc1N,–,inactive,inactive,inactive,–,inactive,inactive,inactive,inactive,inactive
CC(C)CC(O)CC(C)C,–,inactive,inactive,–,–,inactive,inactive,inactive,inactive,–
CCCCCCCCCCCCCCCCCC(=O)OCC(CC)CCCC (stereo not drawn),–,inactive,inactive,–,inactive,inactive,inactive,inactive,inactive,–
CN1C(CSCC(F)(F)F)Nc2cc(Cl)c(S(N)(=O)=O)cc2S1(=O)=O (stereo not drawn),–,inactive,inactive,inactive,19 µM (active),inactive,inactive,–,16.9 µM (active),inactive
CCCCCCCC/C=C/C(=O)O,–,inactive,inactive,inactive,–,inactive,inactive,–,inactive,inactive
CC(C)COC(=O)c1ccc(O)cc1,–,inactive,–,inactive,–,–,inactive,–,–,–
CC(CN(CCN(CC(C)OCCO)CC(C)OCCO)CC(C)OCCO)OCCO (stereo not drawn),–,inactive,–,inactive,–,inactive,inactive,inactive,23.7 µM (active),inactive
CCCCCCCC(=O)Oc1c(Br)cc(C#N)cc1Br,–,inactive,inactive,inactive,–,inactive,inactive,–,38.8 µM (active),inactive
c1ccc(CCCc2ccncc2)cc1,–,inactive,–,inactive,–,–,inactive,inactive,–,inactive
CCCCCCCCCCCCCC(=O)OCC(O)CO (stereo not drawn),–,inactive,inactive,inactive,–,–,inactive,inactive,inactive,inactive
Nc1cccc2c(N)cccc12,–,inactive,–,–,inactive,inactive,inactive,–,–,–
O=C1c2ccccc2C(=O)c2c(O)ccc(O)c21,–,inactive,24.5 µM (active),27.5 µM (active),–,30.9 µM (active),inactive,inactive,inactive,–
C[C@@H]1[C@H](O)[C@@H](C)/C=C/C=C\C=C\C=C\C=C\C=C\C=C\[C@H](O[C@@H]2O[C@H](C)[C@@H](O)[C@H](N)[C@@H]2O)C[C@@H]2O[C@](O)(C[C@@H](O)C[C@@H](O)[C@H](O)CC[C@@H](O)C[C@@H](O)CC(=O)O[C@H]1C)C[C@H](O)[C@H]2C(=O)O (stereo in doubt),–,inactive,–,inactive,inactive,inactive,inactive,inactive,inactive,inactive

# — PubChem BioAssay (Tox21)
